From PubChem BioAssay AID743314 (Broad Institute, 2014)
Results with a measured potency or affinity are listed apart. Inconclusive results are not listed. The source made the active and inactive calls.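 Rule for the calls: active = fitted half-maximal concentration no higher than twice the top tested dose, in every repeat run; inconclusive = repeat runs disagree, poor fit, or flat partial inhibition; inactive = the rest.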

Target: Endoplasmic reticulum aminopeptidase 1 (Homo sapiens) (UniProt Q9NZ08)
Test: inhibition of human ERAP1 enzyme activity – biochemical, cherry-pick, set 2, plate reader, dose response (AID 743314);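 note: 0% = neutral control wells and -100% = L-leucinethiol positive control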
Conditions: Recombinant ERAP1, Leu-AMC fluorescence, 60 min; series mostly up to 11 µM; activity change, negative = inhibition: at the top concentration

Chain of Endoplasmic reticulum aminopeptidase 1 (Homo sapiens) (Q9NZ08 whole entry, looked up): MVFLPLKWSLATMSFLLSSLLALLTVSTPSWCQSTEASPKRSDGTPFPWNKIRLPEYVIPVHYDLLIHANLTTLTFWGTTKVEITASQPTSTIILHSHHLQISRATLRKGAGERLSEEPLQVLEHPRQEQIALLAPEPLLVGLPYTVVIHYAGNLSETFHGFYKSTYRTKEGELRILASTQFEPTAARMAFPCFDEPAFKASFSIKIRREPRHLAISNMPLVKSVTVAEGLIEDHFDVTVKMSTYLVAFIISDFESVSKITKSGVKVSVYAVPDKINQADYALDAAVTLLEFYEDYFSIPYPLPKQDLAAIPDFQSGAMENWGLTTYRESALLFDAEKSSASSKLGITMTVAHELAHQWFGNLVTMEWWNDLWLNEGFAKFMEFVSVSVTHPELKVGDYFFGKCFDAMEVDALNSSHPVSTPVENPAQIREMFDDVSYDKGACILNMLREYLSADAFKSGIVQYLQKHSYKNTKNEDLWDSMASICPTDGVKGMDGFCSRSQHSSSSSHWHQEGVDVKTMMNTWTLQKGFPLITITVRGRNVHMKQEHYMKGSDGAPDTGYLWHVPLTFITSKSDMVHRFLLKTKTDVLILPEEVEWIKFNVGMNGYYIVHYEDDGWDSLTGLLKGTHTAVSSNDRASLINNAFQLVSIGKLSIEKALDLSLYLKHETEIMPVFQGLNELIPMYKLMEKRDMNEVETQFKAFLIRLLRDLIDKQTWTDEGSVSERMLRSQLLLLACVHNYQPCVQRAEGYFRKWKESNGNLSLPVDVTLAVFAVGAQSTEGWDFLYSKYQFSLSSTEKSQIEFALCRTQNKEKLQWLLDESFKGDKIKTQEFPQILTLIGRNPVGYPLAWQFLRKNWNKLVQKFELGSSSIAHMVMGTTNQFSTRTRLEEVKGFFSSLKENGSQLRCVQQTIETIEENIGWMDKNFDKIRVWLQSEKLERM

Activity change, negative = inhibition, inactive:
COc1ccc(NC(=O)Nc2ccc3c(c2)C(=O)N([C@@H](C)CO)C[C@@H](C)[C@H](CN(C)Cc2ccc(C(=O)O)cc2)OCCCC[C@H](C)O3)cc1 57%
COc1ccc(CN(C)C[C@@H]2OCCCC[C@H](C)Oc3ccc(NS(=O)(=O)c4cccs4)cc3C(=O)N([C@@H](C)CO)C[C@H]2C)cc1 44.6%
C[C@H]1CN([C@@H](C)CO)C(=O)c2cc(-c3ccc(F)cc3)cnc2O[C@H]1CN(C)CC1CCCCC1 36.7%
C[C@@H]1CCCCO[C@H](CN(C)S(=O)(=O)c2ccccc2)[C@H](C)CN([C@H](C)CO)C(=O)c2cc(NS(=O)(=O)c3ccc(Cl)cc3)ccc2O1 22%
COc1ccc(C(=O)NCc2nnc(SCCOc3ccccc3)n2C)cc1 -13.3%
CCN1CCCC1CNS(=O)(=O)c1cccc(C(F)(F)F)c1 (stereo unspecified) -3.89%
O=C(c1ccccc1)N1CC(=O)N2[C@H](CO)[C@@H](c3ccc(-c4ccccc4)cc3)[C@H]2C1 33%
O=c1cc(CN2CCOCC2)c2cc(Cl)c(O)cc2o1 126%
O=C(NCCN1CCCC1)[C@H]1[C@H](CO)[C@H]2Cn3c(cccc3=O)[C@@H]1N2C(=O)NC1CCCC1 25.1%
CC(=O)NC(CC(=O)NCCOc1ccccc1F)c1ccccc1 (stereo unspecified) -12.5%
COc1ccc(S(=O)(=O)N(C)C[C@H]2Oc3ccc(N(C)C)cc3CC(=O)N([C@H](C)CO)C[C@H]2C)cc1 27.5%
COc1ccccc1-c1cccc(-c2nc(C(=O)Nc3nccs3)cc3c2[C@@H](CCO)N(C(=O)CC2CC2)C3)c1 -7.7%
COc1ccc(C2=NN(c3ccc(C(=O)O)cc3)C(c3ccc(OC)c(OC)c3)C2)cc1 (stereo unspecified) 364%
C[C@@H]1CCCCO[C@@H](CN(C)C)[C@H](C)CN([C@H](C)CO)C(=O)c2cc(NS(=O)(=O)c3ccc(Cl)cc3)ccc2O1 14%
Cc1ccc(NC(=O)C2CCN(C(=O)c3cccs3)CC2)c(C)c1 -4.73%
COc1ccc(C#Cc2cccc(-c3nc(C(=O)N4CCN(C)CC4)cc4c3[C@@H](CCO)N(S(=O)C(C)(C)C)C4)c2)cc1OC (stereo partly specified) 37.6%
CCOC(=O)c1[nH]c2ccc(Br)cc2c1NC(=O)CCN1CCOCC1 13.7%
COc1ccc2c3c([nH]c2c1)[C@@H](CO)N(C(C)=O)CC31CN(S(=O)(=O)c2cccs2)C1 25.8%
COc1ccc(CN(C)C[C@H]2OCCCC[C@H](C)Oc3ccc(NS(=O)(=O)c4cccs4)cc3C(=O)N([C@H](C)CO)C[C@@H]2C)cc1 50.9%
C[C@H]1CCCCO[C@@H](CN(C)C)[C@@H](C)CN([C@@H](C)CO)C(=O)c2cc(NS(=O)(=O)c3ccc(Cl)cc3)ccc2O1 53%
CCN1CCN(CCCNC(=O)c2cc3c(s2)-c2ccccc2OC3)CC1 -21.4%
COCc1cn(CC[C@@H]2CC[C@H](NC(=O)CCN3CCCCC3)[C@H](CO)O2)nn1 19.3%
C[C@@H]1CN([C@H](C)CO)C(=O)c2cc(NS(=O)(=O)c3ccc(Cl)cc3)ccc2O[C@@H](C)CCCCO[C@@H]1CN(C)C 3.13%
C[C@H](CO)N1C[C@H](C)[C@@H](CN(C)Cc2ccc(C(=O)O)cc2)OCCCC[C@H](C)Oc2ccc(NC(=O)Nc3ccccc3)cc2C1=O 58.9%
CCn1cc(CN2CCCC(C(=O)Nc3ccc(-c4nc5ccccc5[nH]4)cc3)C2)c(C)n1 (stereo unspecified) 82.3%
CC(C)[C@H](NC(N)=O)C(=O)NNC(=O)COc1cccc(C(F)(F)F)c1 -4.59%
